Data from PubChem BioAssay AID652257 (The Scripps Research Institute Molecular Screening Center, 2013).
In all, about 370,000 compounds went through this assay and about 4,800 (1.3%) were called active.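 How the source made its calls: active means inhibition above about 21% made by adding two undisclosed values (limit read from the data); inactive means the rest.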 For the sample, actives were picked, then their nearest neighbours and some compounds at random.

Biological target: Protein arginine N-methyltransferase 1 (Homo sapiens) (UniProt Q99873)
Sequence (Q99873 whole entry, looked up): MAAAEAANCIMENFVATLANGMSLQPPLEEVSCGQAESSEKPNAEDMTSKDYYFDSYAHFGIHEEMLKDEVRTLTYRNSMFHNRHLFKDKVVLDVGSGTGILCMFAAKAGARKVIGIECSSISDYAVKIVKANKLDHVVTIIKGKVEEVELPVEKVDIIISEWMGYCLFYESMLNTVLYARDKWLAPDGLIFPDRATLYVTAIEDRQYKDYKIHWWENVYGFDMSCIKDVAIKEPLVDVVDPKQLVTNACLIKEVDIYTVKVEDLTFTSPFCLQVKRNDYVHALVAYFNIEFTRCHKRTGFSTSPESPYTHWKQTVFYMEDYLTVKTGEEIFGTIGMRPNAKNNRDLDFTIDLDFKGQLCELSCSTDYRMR
Test: human PRMT1 activity-probe blockers – biochemical, fluorescence polarization, primary screen (AID 652257)
Details: recombinant PRMT1, activity-based probe fluorescence polarization; at 2.79 µM; active compounds read high

inhibition, active:
Oc1ccc(N2CCN(C(=S)NCc3ccccc3)CC2)cc1 23.4%, CC(=O)Nc1ccc(C(=O)Nc2nc(-c3cc(C)n(Cc4ccccc4)c3C)cs2)cc1 25.2%, COc1cc(C(=S)N2CCOCC2)ccc1O 24.1%, N#CC1(Nc2ccc3c4c(cccc24)CC3)CCCCC1 50.2%, CC(C)(C)c1nnc2sc(SCC(O)=C(C#N)c3nc4ccccc4[nH]3)nn2c1=O 21.6%, CCOC(=O)c1ccc(N2C(=O)CC(N3CCC(C(=O)OCC)CC3)C2=O)cc1 (stereo not drawn) 53.2%, O=C(NC1=CC(=O)c2ccccc2C1=O)c1ccccc1 36.9%, Cc1ccn(C(CC(=O)c2ccc(Br)cc2)C(=O)O)n1 (stereo not drawn) 23.6%, Oc1c(C=Nc2cccc3nsnc23)ccc2ccccc12 27.2%, Cc1ccc(NC(=O)Cn2sc3ccccc3c2=O)cc1 91.8%, O=C(c1cccnc1)N(c1cc2sc(=O)oc2c2ccccc12)S(=O)(=O)c1ccccc1 78.8%, O=C1C=CC(=O)N1c1ccc(N2CCCCC2)cc1 90.5%, Cc1cc(C)cc(C(=O)NC2C(=O)N3C(C(=O)O)=C(CSc4nnc(C)s4)CSC23)c1 (stereo not drawn) 39.9%, Brc1ccccc1C1Nc2cccc3cccc(c23)N1 39.4%, COc1ccc(OCC(=O)Nc2nnc(-c3ccco3)s2)cc1 22.1%, CSc1c(SCc2ccccc2)cnn(Cc2ccccc2)c1=O 42.6%, Cc1ccc(OS(=O)(=O)c2ccc(-c3csc(C)n3)s2)c(C)c1 27.8%, CN(C)c1ccc(N/C=C/C(=O)C(F)(F)F)cc1 36.9%

inhibition, inactive:
COc1ccc(CCNCc2c(-c3ccccc3)n(C)c3ccccc23)cc1 2.67%, CCN(CC(=O)Nc1ccc(OC)cc1)C(=O)c1ccc(Cl)c(S(=O)(=O)N2CCCC2)c1 -2.9%, O=C(CN1CCC(NC(=O)NCc2ccccc2)CC1)Nc1ccc2c(c1)OCCO2 2.96%, Cc1nnc(SCc2cc(=O)[nH]c(N3CCN(Cc4ccccc4)CC3)n2)s1 -2.63%, Clc1ccc(-n2c(SC/C=C/c3ccccc3)nnc2-c2ccco2)cc1 2.59%, Cc1sc(NC(=S)NC(=O)c2cccs2)nc1-c1ccc(CC(C)C)cc1 -4.11%, CCOC(=O)c1ccccc1NC(=O)c1c(N)n(C)c(=O)[nH]c1=O 1.71%, CN(Cc1ccc(F)cc1)C(=O)COc1ccc2ccccc2c1 6.77%, O=C(C1=C(O)C(=O)N(c2ncccn2)C1c1cccs1)c1ccco1 (stereo not drawn) -1.95%, CN(C)c1ccc(NC(=O)NC2CCCCN(Cc3ccc(Cl)cc3)C2=O)cc1 (stereo not drawn) 4.83%, Cc1c(C(C)CCCO)oc(=O)c2c1Oc1c(C)c(C(C)C[C@@H](C)O)oc(=O)c1C2 (stereo partly drawn) 1.8%, O=C(O)c1cc(S(=O)(=O)N2CCCCCC2)c(Cl)cc1Cl -2.22%, CCc1ccccc1NC(=O)CSc1nnc(-c2cccs2)o1 -1.47%, CCC(=O)OCCCN1C(=O)CCC12CCC(c1ccccc1)CC2 (stereo not drawn) 0.61%, Nc1nc(NC(=O)/C=C/c2ccc(F)cc2)nn1-c1ccccc1 -3.14%, S=c1[nH]c2ccccc2c2ccccc12 13.6%, Cc1cc(NS(=O)(=O)c2ccc(NC(=O)CSc3nnc(SCc4ccc(F)cc4)s3)cc2)nc(C)n1 1.42%, CC(C)CNC(=O)OCc1cn(Cc2ccc(F)cc2)nn1 -6.07%, COC(=O)[C@]12C[C@H](CC(=O)NCCCN3CCCC3=O)C(=O)N(CCc3ccc(OC)c(OC)c3)C1=C[C@H](COCc1ccccc1)O[C@@H]2C -1.4%, Cc1ccc(NC(=O)CCC(=O)c2ccc(Br)cc2)cc1 -1.58%, CCOc1ccc2[nH]c(=O)c(CN(Cc3nnnn3CCc3ccccc3)CC3CCCO3)cc2c1 (stereo not drawn) -1.4%, Cc1ccc(NC(=O)Cc2cccc(F)c2)c(S(=O)(=O)N2CCOCC2)c1 0.91%, O=C(CSc1nncs1)NC1CCCc2ccccc21 (stereo not drawn) 2.99%, CCOC(=O)c1ccn(S(=O)(=O)c2ccc(C)cc2)c1-c1ccccc1 -3.46%, COC(=O)c1c(-c2ccc(OC)cc2)c2c(c3c4ccccc4n(S(=O)(=O)c4ccc(C)cc4)c13)C(=O)N(C)C2 3.01%, O=C(Nc1ccccc1)N1CCN(Cc2nc3ccccc3c(=O)[nH]2)CC1 2.82%, Cc1ccc(S(=O)(=O)N2CCN(C(=O)c3ccccc3-c3nc4ccccc4s3)CC2)c(C)c1 6.86%, CCOC(=O)CSc1nnc(CNc2ccc(F)cc2)o1 -0.98%, CC1CCC(NS(=O)(=O)c2ccc3c(c2)CC(=O)N3)CC1 (stereo not drawn) 2.71%, CN(C)S(=O)(=O)c1ccc(N/C=C(\[N+](=O)[O-])S(=O)(=O)c2ccccc2)cc1 1.43%, Cc1ccc(NCc2n[nH]c(=S)n2-c2ccccc2)cc1Cl 15.4%, COc1ccc(-n2c(SCC(=O)NC3CCCC3)nnc2-c2ccncc2)cc1 4.19%, COc1ccc(-c2nn(C)c(=O)c3ccccc23)cc1NC(=O)COc1ccccc1 3.05%, O=C(OC12CCCN(C1)/C(=C/c1cccnc1)C2)C1CCCC1 (stereo not drawn) 0.1%, COC(=O)C1CN(Cc2ccc(F)cc2)CCS(=O)(=O)N1Cc1ccc(Cl)cc1 (stereo not drawn) 0.79%, CCn1c(=S)sc2c(=O)n(CC(=O)Nc3ccc(OC)cc3)c(C)nc21 0.4%, COc1ccc(OCc2n[nH]c(=S)n2N)cc1 4.04%, O=C(OCC(=O)N1CCCCCC1)c1cccc(Cl)c1Cl -1.11%, Cc1sc2nc(CSCC(=O)Nc3c(Cl)cccc3Cl)[nH]c(=O)c2c1C 13.1%, COC(=O)C[C@@H]1CC[C@@H]2[C@@H](COc3ccc(NC(=O)Nc4ccc(F)c(F)c4)cc3C(=O)N2C)O1 -0.15%, COc1ccccc1Oc1ccc(N/C=C2/CCCC2=O)cc1 -1.7%, Cc1ccc(C)c(NC(=O)CCS(=O)(=O)c2ccccc2)c1 10%, Cc1cc(=O)[nH]c(SCC(=O)Nc2ccc(F)cc2F)n1 -0.33%, O=C(CC1CCCCC1)NCc1ccco1 -1.65%, COc1c(Br)cc2c(C)c(C(=O)N3CCOCC3)oc2c1Br -2.82%, COc1ccc(C(=O)OCCN(C)C2CN(Cc3cn(Cc4cccc(C)c4)nn3)S(=O)(=O)C2)cc1OC (stereo not drawn) -3.17%, COc1ccnc(C(=O)N2CCC(Oc3cccnc3)CC2)c1 2.35%, O=S(=O)(NCC1OCCc2ccccc21)c1ccccc1 (stereo not drawn) 1.74%, Cc1cccc(N(CC(=O)N2CCCC2)S(C)(=O)=O)c1C 0.79%, COc1ccc(C2NC(=O)N(C)C(C)=C2[N+](=O)[O-])cc1 (stereo not drawn) -2.65%, O=C(CSc1ccc(/C=N/NC(=O)c2cccc(F)c2)o1)Nc1ccccc1 2.86%, CC(C)C(C#CC1CC1)N(Cc1ccc2c(c1)OCO2)C(N)=NC(=O)/C=C/c1cccc(C(F)(F)F)c1 (stereo not drawn) 1.58%, COC(=O)c1cc(NS(=O)(=O)c2ccc3c(c2)c(=O)n(C)c(=O)n3C)cc(C(=O)OC)c1 3.19%, Cn1ccnc1SCC(=O)Nc1ccc2c(c1)OCCO2 5.34%, O=C(O)C1CCN(C(=O)c2cc(F)cc3c2OCOC3)CC1 -0.21%, COc1cccc2c1OCC(CN1CCN(C3CCCCC3)C(CCO)C1)=C2 (stereo not drawn) -3.92%, CCOCc1c(C(=O)N2CCN(Cc3ccc(Br)s3)CC2)oc2ccccc12 -1.1%, Cc1ccc(C)c(S(=O)(=O)N(C)c2ccc(OC(=O)C3CCN(C(=O)c4ccc(F)cc4)CC3)cc2)c1 0.47%, CCOC(=O)[C@@]12CN(C(=O)OC(C)(C)C)CC=C1N(Cc1ccc(OC)cc1)C(=O)[C@H]2CC(=O)NCc1ccc(OC)c(OC)c1 -3.24%, CC(NCc1ccco1)C(=O)N1CCCCC1 (stereo not drawn) -2.09%, COc1ccc(C(=O)OCCN2CCN(C3CN(Cc4cn(Cc5ccccc5F)nn4)S(=O)(=O)C3)CC2)cc1OC (stereo not drawn) -2.53%, COc1ccc(CCN2CNc3c(c(=O)n(C)c(=O)n3C)C2)cc1OC 5.09%, O=C(N1CCOCC1)N1CC[C@H]2[C@H](CCCN2Cc2ccc(F)cc2)C1 5.12%, Cc1ccc(-n2c(SCC(=O)Nc3ccc(S(=O)(=O)Nc4nccs4)cc3)nnc2-c2ccncc2)cc1 -1.23%, CN1C(=O)c2cc(NS(C)(=O)=O)ccc2OC[C@@H]2O[C@@H](CC(=O)NCc3ccc(-c4ccccc4)cc3)CC[C@H]21 -3.76%, COc1cc2c(=O)n(C)c3ccccc3c2cc1OC 0.5%, N#C/C(=C/c1ccc(N2CCCCC2)o1)C(=O)NCCc1c[nH]c2ccccc12 -51.4%, O=C(Nc1cccc(Cl)c1)OC1CC2CC1[C@H]1CCCCN1[C@H]2Cc1ccccc1 (stereo partly drawn) 1.47%, CCS(=O)(=O)Nc1cc(C(=O)OC)ccc1C(=O)OC 4.51%, Cc1nnc(SCCCCSc2nnc(C)c(=O)[nH]2)[nH]c1=O 2.02%
